# This is one part of the list. Unmarked numbers belong to inactive results. How the calls were made is not given here.
# Test: redox cycling hydrogen peroxide production, dose response, artefact control, biochemical, probe assessment (AID 672)
# Details: Redox cycling H2O2 generation, DTT, phenol red/HRP
compound,measurement,value
CCc1ccc(NC(=O)CSc2nc3ccccc3c(=O)n2CCN2CCOCC2)cc1,EC50,> 50 µM

# Source: PubChem BioAssay AID672 (University of Pittsburgh Molecular Library Screening Center, 2007)
